FLuc counter = inhibits or activates purified firefly luciferase, miR-21 counter-screen | P08659 | purified FLuc, Km substrates, luminescence inhibition | Potency, µM (top dose mostly 57.5 µM), for the others: at the highest dose activity change, negative = inhibition, hits mostly inhibitors | 360,000 tested, 6.9% active | AID 588342;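 also: plate controls were vehicle for no effect and reference inhibitor for full effect; nearly all actives have a fitted effect of over 55% in size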
Target sequence (P08659 whole entry, looked up): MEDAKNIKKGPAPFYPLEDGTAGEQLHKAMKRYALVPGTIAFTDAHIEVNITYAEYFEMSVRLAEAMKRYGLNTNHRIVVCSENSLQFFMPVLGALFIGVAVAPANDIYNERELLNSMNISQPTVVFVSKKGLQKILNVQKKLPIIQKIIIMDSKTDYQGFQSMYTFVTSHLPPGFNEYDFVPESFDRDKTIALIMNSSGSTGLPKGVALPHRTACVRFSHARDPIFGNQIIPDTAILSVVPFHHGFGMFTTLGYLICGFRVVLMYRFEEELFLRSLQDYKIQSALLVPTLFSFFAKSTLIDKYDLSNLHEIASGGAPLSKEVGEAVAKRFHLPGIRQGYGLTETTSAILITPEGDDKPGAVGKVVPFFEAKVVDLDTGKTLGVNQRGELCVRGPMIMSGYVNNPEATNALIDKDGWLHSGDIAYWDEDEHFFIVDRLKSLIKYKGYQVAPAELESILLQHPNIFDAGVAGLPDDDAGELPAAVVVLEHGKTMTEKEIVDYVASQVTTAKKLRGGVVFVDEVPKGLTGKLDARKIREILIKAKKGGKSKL
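Biochemical qHTS of compounds, final roughly 60 µM downward over six points, against 10 nM purified firefly luciferase using Km concentrations of substrates (10 uM D-luciferin, 10 uM ATP) in Tris acetate pH 7.5 buffer; luminescence output.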
p53 reactivator = mutant p53 re-activation in reporter cells; Potency, µM (titrated, usually from 92.2 µM), without a hit: at the top dose activity change, positive = activation, actives largely listed as activators; H1299 p53-A138V BP100-luciferase reporter, luminescence, 24 h; 320,000 tested, 0.063% active; also: % of control where 0% means no effect; nearly all actives have a fitted effect of over 45% in size
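H1299 (p53-null), stable ts p53-A138V + BP100-Luc; 1000 cells/well, Opti-MEM/10% FBS; cpd 4 pt, 1:5; 24 h, 37 deg C, 5% CO2; detection reagent 10 min RT; luminescence.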
SMN2 splice enh = increases expression of the SMN2 splice variant; 210,000 tested, 2.8% active; HEK293 SMN2-luciferase splicing reporter, luminescence, 30-36 h; Potency, µM (series often up to 46.1 µM), inactives show at the highest dose activity change, positive = activation, actives largely listed as activators; AID 1458; also: % of control where 0% means no effect; nearly all actives have a fitted effect of over 55% in size
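HEK293 cells carry an SMN2 […]–luciferase reporter in which exon 7 inclusion puts luciferase in frame. Cells were plated 10-12 h before compound addition, then incubated 30-36 h at 37C. ONE-Glo luminescence was read; sodium butyrate at 4.5 mM final served as control.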
NPC1 prom act = activates the NPC1 promoter | 320,000 tested, 2.4% active | Potency, µM (doses to about 9.22 µM), without a hit: at the highest dose activation, actives largely listed as activators | AID 485313 | Huh7 NPC1 promoter luciferase reporter, 24 h; also: % of control where 0% means no effect; nearly all actives have a fitted effect of over 60% in size
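Luminescence from an NPC1 promoter-driven luciferase reporter in stably transfected Huh7 cells was measured after 24 h compound treatment at 37 °C, followed by 10 min ambient incubation with luciferase detection reagent.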
Rab9 prom act = activators of Rab9 promoter; Huh7 Rab9 promoter-luciferase reporter, luminescence, 24 h; Potency, µM (titrated, usually from 9.22 µM), for the others: top-dose activation, negative = inhibition, most hits filed as activators; 320,000 tested, 2.8% active; also: % of control where 0% means no effect; nearly all actives have a fitted effect of over 60% in size
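Huh7 cells stably carrying Rab9 promoter–luciferase reporter, plated 1500 cells/well, compound added after 2 h and incubated 24 h at 37 °C; luciferase luminescence then read after 10 min with detection reagent.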
ELG1 genotox = induces genotoxicity in HEK293T cells with luciferase-tagged ELG1. 330,000 tested, 1.3% active. Potency, µM (series often up to 46 µM), for the others: top-dose activity change, positive = activation, most hits filed as activators. HEK293T ELG1-luciferase reporter, luminescence, 16 h; also: % of control where 0% means no effect; nearly all actives have a fitted effect of over 60% in size
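Step 1: seed 2,000 HEK293T ELG1-luciferase cells per well. Step 2: add compound or DMSO, incubate 16 hr at 37 °C. Step 3: ONE-Glo, 30 min at room temperature, read luminescence.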
An asterisk follows results filed as active; ? = inconclusive; · = no result shown; [ ] = dose if it differs, or a comment. Hits are enriched below; roughly 7.4% of the tested compounds scored in any of these assays. Calls follow the shape of the dose curve; as a rule, active = well fitted curve in the direction sought with a large enough effect; inconclusive = small, poorly fitted or top-dose-only effect, or another doubt; inactive = no such curve, though single readings can be large; an effect the other way counts as inactive or inconclusive. Potency is read from the fitted curve at half-maximal effect.

SMILES	FLuc counter	p53 reactivator	SMN2 splice enh	NPC1 prom act	Rab9 prom act	ELG1 genotox
Cc1c(C(=O)O/N=C(\N)c2ccccn2)cccc1[N+](=O)[O-]	0.301µM*	-9.8%	·	3.16µM*	0.794µM*	2.06µM*
N#Cc1ccsc1NC(=O)COC(=O)c1cc(Br)ccc1O	9.53µM*	3.2%	·	16.0%	?	14.5%
CC1CCN(C(=O)Cn2cnc3c(cnn3C(C)(C)C)c2=O)CC1	?	11.3%	15.8µM*	?	3.16µM*	?
CCOc1ccc(-c2cc(-c3nc(-c4cc(OC)c(OC)c(OC)c4)no3)[nH]n2)cc1	21.3µM*	·	·	·	·	·
CC(C)=CC(=O)Nc1ccc(Br)cc1	4.78µM*	22.3%	12.6µM*	2.51µM*	1.41µM*	3.66µM*
CCOC(=O)Cc1csc(NC(=O)c2ccc(Cl)s2)n1	?	11.6%	·	-11.0%	1.2%	13.2%
CN1CCN(CCc2nc3cc(NC(=O)c4ccco4)ccc3n2C)CC1	4.1%	-0.6%	·	-2.7%	1.3%	2.2%
Nc1cc(N)nc(SCc2ccccc2)n1	19µM*	·	11.2µM*	?	2.82µM*	?
COC(=O)[C@H](COC(C)(C)C)NC(=O)O[C@@H]1C(=O)c2cc(OC)ccc2O[C@H]1c1ccc(OC)c(Br)c1	·	·	-5.3%	·	·	·
CCCc1ccc(OCC(=O)Nc2sc(C(=O)OCC)c(C)c2C(=O)OCC)cc1	-0.3%	·	-0.9%	·	·	·
Cn1cccc1C(=O)OCC(=O)NCc1ccc2c(c1)OCO2	·	18.7%	·	-3.3%	0.3%	5.3%
O=C(O)c1ccc(N/N=C/c2ccc3c(c2)OCO3)cc1	0.0953µM*	-10.3%	·	-37.6%	-59.1%	?
N#C/C(=C/c1ccco1)c1nc2ccccc2s1	1.9µM*	?	?	18.4%	3.55µM*	16.4µM*
O=C1CN(C(=O)c2ccc(S(=O)(=O)N3CCCC3)cc2)C(c2ccccc2)c2cc(Cl)ccc2N1 (stereo not given)	0.4%	·	8.4%	·	·	·
O=C(Nc1nc2ccsc2c(=O)s1)c1ccc(F)cc1	0.536µM*	6.0%	·	0.398µM*	0.282µM*	?
Cc1ccc(NC(=O)c2cc(C)n(-c3cccc(C)c3)c2C)cc1	1.51µM*	?	27.0%	15.0%	?	?
COCCNc1nc(C)nc2c1nc(-c1ccccc1)n2CCN1CCCC1	·	·	-2.3%	·	·	·
CC(C)(C)c1ccc(OCCC(=O)OCC(=O)NCc2ccccc2)cc1	19µM*	5.8%	·	0.1%	-5.5%	5.6%
O=C(Cn1c(=O)n(-c2ccc(Cl)cc2)c(=O)c2c3c(sc21)CCC3)c1ccc(F)cc1	1.6%	·	10.6%	·	·	·
CC(C)=CCC/C(C)=C/CNC(=O)C[C@H]1C[C@H](C(=O)N2CCCCC2)[C@@]2(CCc3ccccc3)c3[nH]c4cc(CCC(=O)N(C)C)ccc4c3CCN2C1=O	·	-1.1%	·	·	·	5.7%
CN(C)c1ccc(-c2n[nH]c(=S)n2-c2ccccc2)cc1	-8.4%	-0.7%	9.4%	-0.4%	-16.6%	-1.8%
Cc1ccnc(NC(=O)CCC(=O)c2cccs2)c1	0.338µM*	-6.1%	·	?	?	?
O=C(O)c1ccc(-n2nc(C(F)(F)F)cc2-c2cccs2)cc1	-1.7%	-8.0%	·	2.7%	-4.5%	-0.4%
O=C(O)/C(=C\c1cccs1)c1ccccc1	-14.9%	2.9%	·	-0.6%	-6.4%	-1.0%
COC(=O)C(Cc1ccc(OC(=O)c2ccccc2Cl)cc1)N1Cc2ccccc2C1=O (stereo not given)	?	?	27.5%	?	3.98µM*	15.2%
SMILES	FLuc counter	p53 reactivator	SMN2 splice enh	NPC1 prom act	Rab9 prom act	ELG1 genotox
O=C(Nc1nc(-c2ccccc2)cs1)C1CCCO1 (stereo not given)	23.9µM*	?	?	?	25.8%	?
O=C(CCN1C(=O)C2CCCCC2C1=O)Nc1cc(F)ccc1F (stereo not given)	1.2%	11.8%	·	-2.5%	-3.1%	1.3%
CC(=O)Nc1nc(-c2ccc3c(c2)CC(C)N3C(=O)C2CC2)c(C)s1 (stereo not given)	?	1.7%	·	8.2%	3.4%	-7.9%
O=C(O)c1ccc(/C=C/c2ccc3cccc(O)c3n2)cc1	2.39µM*	?	22.4µM*	3.55µM*	3.55µM*	?
CC(C)c1ccc(NC(=O)c2ccc(NC(=O)CCS(=O)(=O)c3cccs3)cc2)cc1	-1.2%	·	-3.5%	·	·	·
CC(=O)NCCc1nc2cc(NC(=O)c3ccc([N+](=O)[O-])cc3)ccc2n1C	15.1µM*	15.0%	·	?	?	10.8%
O=[N+]([O-])c1cccc(S(=O)(=O)Nc2ccc(-c3ccc(N4CCCC4)nn3)cc2)c1	30.1µM*	8.5%	·	5.2%	-3.0%	14.3%
O=C(Nc1nc2ccc(F)cc2s1)C1=COCCO1	0.426µM*	-1.5%	·	0.708µM*	0.282µM*	?
CC1CCCCN1S(=O)(=O)c1ccc(C(=O)Nc2sc3c(c2C(N)=O)CC(C)(C)NC3(C)C)cc1 (stereo not given)	4.6%	·	·	·	·	·
Cc1c(CC(=O)O)c(=O)oc2cc3occ(-c4ccccc4)c3cc12	?	16.2%	·	3.8%	-4.1%	4.6%
O=c1[nH]c2ccccc2cc1-c1nnn(-c2ccc(F)cc2)n1	1.9µM*	7.4%	·	3.55µM*	2.51µM*	?
Cc1ccc(C(=O)NCCCc2ccccc2)s1	21.3µM*	?	12.6µM*	3.98µM*	?	?
COc1cc(SC)ccc1C(=O)Nc1ccc2c(c1)CCC2	2.13µM*	?	·	3.98µM*	3.98µM*	?
COc1cc(-c2nc3ccccn3c2/N=C/c2ccccc2)ccc1O	?	4.2%	8.8%	2.2%	-1.8%	11.8%
COc1ccc(NC(=O)C(=O)c2cn(CC(=O)N3CCCC3)c3ccccc23)cc1OC	?	-8.2%	·	-11.2%	4.2%	-12.1%
CC(=O)c1c(C)nc(-c2ccc(Cl)cc2)nc1N	6.75µM*	6.9%	10µM*	3.55µM*	3.16µM*	4.11µM*
